# Measurements taken from ChEMBL document CHEMBL3988442, “University of Dundee, Small-Polar-MMV Screening Library” (2021).
# About 13,000 (27%) of roughly 48,000 compounds showed an effect of 50% or more. Some of the results follow.
# Tested on: Wolbachia pipientis
# Assay: Anti-Wolbachia Cell-Based Screen
# Format: functional
# Parameters: scale not given: in the data most compounds retested in dose-response had high values
# Settings: 5 µM
row,SMILES,Percent Effect
1,CC(=O)Nc1cc(-c2cccc(F)c2F)n[nH]1,88.91%
2,COc1ccc(CN2CCO[C@H]3[C@H](OCc4ccncc4)CC[C@@H]32)cc1.O=C(O)C(F)(F)F.O=C(O)C(F)(F)F,132.4%
3,CC(C)Nc1cc(N2CCC(n3cc(C4CCCC4)nn3)CC2)ncn1,92.63%
4,Cn1ncc(C(=O)OCC2CCN(c3ccccc3)C2)c1C(F)F (stereo unspecified),4.797%
5,CC1=Nc2c(c(=O)[nH]n2C(C)C)C(c2ccsc2)S1 (stereo unspecified),124.6%
6,CC(C)(O)CCc1cccc(C(=O)NCc2cnn3cccnc23)c1,6.543%
7,Fc1cnc(N2CCC3(CC2)CC(OCc2cccnc2)CO3)nc1.O=C(O)C(F)(F)F.O=C(O)C(F)(F)F (stereo unspecified),-2.608%
8,Fc1cnc(N2CCN(Cc3ccc(-c4cc[nH]n4)o3)CC2)nc1,10.27%
9,CCN(c1ccc(C(=O)N(Cc2cnn(C)c2)C(C)C)cn1)C(C)C,-13.88%
10,O=C(CCc1ccc2c(c1)OCO2)N1CCCC(n2cccn2)C1 (stereo unspecified),-13.74%
11,CCCC1CN(CCOC)C(=O)c2cccnc2O1 (stereo unspecified),110.6%
12,CN1CCN(S(=O)(=O)c2cncc(F)c2)c2ccccc2C1,-3.116%
13,CC(C)N(C)CCCNC(=O)c1cnc(-c2ccccc2)nc1,-3.501%
14,CC(C)C(=O)N1CCCC(c2cc(C(F)F)n3ncnc3n2)C1.Cl (stereo unspecified),-4.51%
15,Cc1ccccc1CN1C[C@@H](CN(C)CCO)[C@@H](CO)C1,4.643%
16,N#Cc1ccc2c(c1)CN(C(=O)C1CC=CC1)C2c1cnco1 (stereo unspecified),-2.479%
17,CC(=O)N1CCN(C(=O)CNc2ccc3ncsc3c2)CC1,-9.479%
18,CC(=O)c1ccc(S(=O)(=O)N2CCOC(Cn3ccnc3)C2)cc1 (stereo unspecified),80.08%
19,Cc1cccc(-c2noc(CN3CC(n4cc(C)cn4)C3)n2)c1,6.599%
20,Cc1cc(C[C@@H]2CCC[C@H]2NCc2ccccc2F)on1.O=C(O)CC(O)(CC(=O)O)C(=O)O,109.7%
21,COc1c(C2CCCN2C(=O)c2sccc2C#N)c(C)nn1C (stereo unspecified),-24.73%
22,CCS(=O)(=O)N1CCC2(CCCN(Cc3cc(OC)ccc3F)C2)C1 (stereo unspecified),-8.238%

row,SMILES,Percent Effect
1,CC(C)N(Cc1ccc(C#N)cc1)C(=O)Nc1ccccn1,7.153%
2,COc1cccc(-n2cc(-c3ccnc(NC(CO)C(C)C)n3)cn2)c1 (stereo unspecified),8.395%
3,CC(=O)NCC(=O)N1Cc2cc(-c3cc[nH]n3)ccc2C1c1cnco1 (stereo unspecified),-23.15%
4,O=C(CCn1ccc2ccccc21)N1CCC(Nc2cccnc2)CC1,-9.935%
5,CCC(C(=O)NCCc1nc(C)cc(C(F)(F)F)n1)n1cccn1 (stereo unspecified),110%
6,COCCN1CCOCC2(CCCN(Cc3cccc(F)c3)C2)C1.O=C(O)C(F)(F)F.O=C(O)C(F)(F)F (stereo unspecified),114.4%
7,O=C(O)C(F)(F)F.c1ccc(OC2COC3(CCN(Cc4ccccn4)CC3)C2)cc1 (stereo unspecified),-3.872%
8,COCCOc1ccc(NC(=O)N(CCCO)CC(C)(C)C)cn1,7.116%
9,CNS(=O)(=O)c1cccc(C(C)NCc2cccc(OC)c2)c1 (stereo unspecified),4.426%
10,O=C1NCC2(CCCN(C(=O)c3ccc4c(c3)CCCO4)CC2)O1 (stereo unspecified),15.15%
11,COCCN(C)Cc1cc(Cl)ccc1OCC(O)CN1CCCCCC1 (stereo unspecified),95.86%
12,FC(F)(F)c1cccc(C2(CNCc3ccncc3)CCOCC2)c1,-7.872%
13,Cc1occc1C(=O)N1C[C@@H]2CN(S(C)(=O)=O)CCO[C@@H]2C1,-6.506%
14,CCSCC(C)NCc1nncn1C1CCCCC1 (stereo unspecified),-19.08%
15,CC(C(N)=O)N(C)CCCc1cc(-c2ccccc2)no1 (stereo unspecified),-1.184%
16,Cc1noc(C)c1CN(C)C(=O)C1(NS(C)(=O)=O)CCCCC1,-10.96%
17,Cc1cccc(N2CCN(C(=O)CN3CCC(C(N)=O)CC3)CC2)c1,3.313%
18,O=C1CCCCN1CCC(=O)N1CCCCC1c1ccc(F)cc1 (stereo unspecified),-7.872%
19,Cc1nc(C)n(CC2CCCN(CC(=O)Nc3c(C)n[nH]c3C)C2)n1 (stereo unspecified),-12.55%
20,N#Cc1ccc(F)c(CN2CCCC2Cn2cnc3ccccc32)c1 (stereo unspecified),-5.507%
21,Cc1cc(C)nc(NC2CC(=O)N(C(C)(C)C)C2)n1 (stereo unspecified),-13.08%
22,CCN1CCN(S(=O)(=O)c2cn(C(C)C)cn2)c2ccccc21,-8.79%

row,SMILES,Percent Effect
1,COc1ccnc(N2CCN(C(=O)c3csnn3)CC2)n1,-4.272%
2,CN(C)Cc1ccc(C2CCCCN2C(=O)c2cc(=O)[nH]c(=O)[nH]2)cc1 (stereo unspecified),-0.1381%
3,CC(C)NC(=O)N1CCCn2cnc(CN3CCCC3=O)c2C1,81.15%
4,Cc1nccn1C1CCCN(C(=O)c2ccc3c(c2)COC3)C1 (stereo unspecified),0.6755%
5,Fc1cnc(N2CC[C@@H](N3CCOCC3)[C@@H]2Cc2ccncc2)nc1.O=C(O)C(F)(F)F.O=C(O)C(F)(F)F,-1.872%
6,Fc1cccc(-c2cccc(N3CCC(NC4CCCOC4)CC3)c2)c1 (stereo unspecified),80.75%
7,CC(C)(C)Oc1ccc(C(=O)N2CCOCC2c2ncon2)cc1 (stereo unspecified),0.1698%
8,O=C(CCc1nccs1)N1CCN(c2nccs2)CC1,116.1%
9,O=S(=O)(Nc1ncccc1F)c1cc(Cl)cc2c1OCC2,-5.525%
10,CO[C@@H]1CC[C@@H](NC(=O)c2ccc(OCCN3CCCC3)cc2)[C@H]1O,109.4%
11,CC(C)c1nc(C2CCCN(C(=O)CN3CCN(C)CC3)C2)no1 (stereo unspecified),-17.54%
12,CCOCc1ncn2c1CN(C(=O)Nc1cccc(C)c1)CC2,-4.198%
13,CCc1ccc(CN2CCCC(c3nn(C)c(=O)n3CC)C2)nc1 (stereo unspecified),20.88%
14,COc1cccc(C(=O)NCC(O)c2cccs2)c1 (stereo unspecified),-0.6339%
15,COCc1ccccc1NC(=O)[C@@H]1CCCN1C(=O)c1ccco1,6.983%
16,OCC(O)CSCc1cn(-c2ccc(F)c(Cl)c2)nn1 (stereo unspecified),1.714%
17,CN(CC1(CO)CC1)C(=O)C1CCC(=O)N(Cc2ccc(Cl)cc2)C1 (stereo unspecified),-2.442%
18,CC(C)C(=O)N1CCC(C)(c2cc(O)[nH]n2)CC1,136.2%
19,COc1ccc(-n2nnc(C(=O)NC(C)C)c2C2CC2)cc1,16.07%
20,Cc1noc([C@@H]2C[C@H]3OCC[C@H]3N(S(=O)(=O)c3ccccc3)C2)n1,116%
21,CCOCC1CN(Cc2cnn(C)c2)Cc2ncn(CC3CC3)c21 (stereo unspecified),-8.097%
22,C=C(C)Cn1ccc2cc(OC)c(F)cc2c1=O,-16.88%
